Source: PubChem
Shiga inhibitor = blocks Shiga toxin action in Vero cells; Vero cells, Shiga toxin protein synthesis inhibition reporter; inhibition, % at 38.7 µM; 290,000 tested, 9.2% active; in the data active = inhibition mostly above about 28%, no sharp cut-off; inactive = mostly below about 43%; also: 0% is about no effect
TbPYK inhibitor = inhibitors of Trypanosoma brucei pyruvate kinase; Q57TT1; TbPYK enzyme, Kinase-Glo Plus ATP luminescence, 45 min; Potency, µM (doses to about 76.8 µM), for inactives: at the top dose activity, negative = inhibition, most hits filed as inhibitors; 410,000 tested, 0.12% active; also: potency is read from the fitted curve at half-maximal effect; % is scaled to controls: 0 for no effect and ±100 for the full control effect; nearly all actives have a fitted effect of over 50% in size
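Assay buffer: 50 mM TEA pH 7.2, 100 mM KCl, 10 mM MgCl2, 0.05% BSA, 0.01% Tween-20. Pyruvate kinase from T. brucei plus substrate met compound, then ADP (130 uM final). Luminescence was read post 45 min RT.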
Giardia FBPA inh = Giardia lamblia aldolase inhibition. A8B2U2. purified Giardia FBPA. Potency, µM (highest dose often 59.6 µM), inactives show top-dose activity, negative = inhibition, most hits filed as inhibitors. 290,000 tested, 0.71% active. AID 2451; also: potency is read from the fitted curve at half-maximal effect; % is scaled to controls: 0 for no effect and ±100 for the full control effect; nearly all actives have a fitted effect of over 55% in size
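Giardia FBPA (40 nM reagent) was preincubated 10 min at RT with compound (up to 57.5 uM final), then substrate plus GAPDH/TPI/NAD/arsenate coupling system with diaphorase/resazurin was added; resorufin fluorescence (525/598 nm) was read after 20 min.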
Sm TGR inh = inhibitors of Schistosoma mansoni thioredoxin glutathione reductase | Potency, µM (series often up to 114 µM), without a hit: top-dose activity change, negative = inhibition, hits mostly inhibitors | 360,000 tested, 3% active | purified TGR, DTNB reduction, TNB absorbance 405 nm | Q962Y6; also: potency is read from the fitted curve at half-maximal effect; % is scaled to controls: 0 for no effect and ±100 for the full control effect; nearly all actives have a fitted effect of over 60% in size
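Kinetic colorimetric format: TGR-catalysed, NADPH-driven DTNB reduction monitored via TNB absorbance. Enzyme dispensed at 20 nM; compound exposure 15 min at room temperature before reaction start.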
CHX counter = affects cycloheximide protein synthesis inhibition readout, counter-screen. AID 2314. cell reporter, cycloheximide protein synthesis inhibition counterscreen. max response, %. 300,000 tested, 12% active; in the data active = max response mostly above about 13%, no sharp cut-off; inactive = mostly below about 14%; also: read at 38.3 µM for the half of the compounds with a filed dose; 0% is about no effect
LmPK inh = inhibitors of Leishmania mexicana pyruvate kinase. purified LmPK, Kinase-Glo ATP luminescence, 1 h. Potency, µM (series often up to 57.5 µM), without a hit: at the top dose activity change, negative = inhibition, most hits filed as inhibitors. 290,000 tested, 0.37% active. AID 1721; also: potency is read from the fitted curve at half-maximal effect; % is scaled to controls: 0 for no effect and ±100 for the full control effect
Target sequence (Q27686 whole entry, looked up): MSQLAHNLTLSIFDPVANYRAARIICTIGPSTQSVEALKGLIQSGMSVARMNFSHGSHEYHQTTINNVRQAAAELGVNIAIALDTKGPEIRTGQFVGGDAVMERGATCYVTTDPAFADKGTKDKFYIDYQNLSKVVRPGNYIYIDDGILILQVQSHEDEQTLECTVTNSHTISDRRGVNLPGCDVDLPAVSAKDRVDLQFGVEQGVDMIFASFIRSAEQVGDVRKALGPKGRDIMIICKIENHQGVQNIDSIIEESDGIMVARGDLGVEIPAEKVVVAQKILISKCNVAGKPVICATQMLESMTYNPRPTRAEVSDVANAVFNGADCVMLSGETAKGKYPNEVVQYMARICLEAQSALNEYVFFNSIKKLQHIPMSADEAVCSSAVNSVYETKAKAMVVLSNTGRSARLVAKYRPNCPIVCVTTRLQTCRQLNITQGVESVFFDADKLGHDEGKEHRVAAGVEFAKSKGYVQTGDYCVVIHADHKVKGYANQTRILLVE
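Kinase-Glo luminescence read after 1 h RT reaction of 0.1 nM LmPK with 0.5 mM PEP and 0.1 mM ADP. Activity scaled between uninhibited and enzyme-free controls.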
* marks the source's active call; other numbers are inactive results; ? = inconclusive; nt = no result shown; + = active, no number; [ ] = another dose, or the depositor's remark. The full list was thinned out, with hits kept by preference. Unless noted, calls follow the shape of the dose curve; as a rule, active = well fitted curve in the direction sought with a large enough effect; inconclusive = small, poorly fitted or top-dose-only effect, or another doubt; inactive = no such curve, though single readings can be large; an effect the other way counts as inactive or inconclusive.

SMILES	Shiga inhibitor	TbPYK inhibitor	Giardia FBPA inh	Sm TGR inh	CHX counter	LmPK inh
COc1ccc(C(=O)Nc2ccc3ccccc3n2)cc1OC	nt	3%	8%	-12%	29*	2%
Cc1ccc(C)c(S(=O)(=O)NCC(c2ccco2)S(=O)(=O)c2ccc(F)cc2)c1 (centres undefined)	nt	1%	nt	0.35µM*	nt	nt
Cc1cccc(OCC(=O)NNC(=O)CCCCC(=O)NNC(=O)COc2cccc(C)c2)c1	-6	9%	nt	-3%	-5	2%
O=C(N/N=C/c1c[nH]c2ccccc12)c1ccc(O)c(O)c1	64*	-10%	-29%	-13%	24*	-4%
CCCCCCC(=O)Nc1ccc(Cl)cn1	100*	-4%	2%	6%	32*	4%
Cc1ccc(C2=NNC(C(O)C(O)C(O)C(O)CO)S2)cc1 (centres undefined)	56*	-7%	2%	-1%	25*	4%
CC1CN(C(=O)c2ccc(COc3ccc(C(C)C)cc3)o2)CC(C)O1 (centres undefined)	195*	-4%	0%	40µM*	54*	3%
CCOC(=O)N1CCN(C(=O)c2c(Cl)cnn2C)CC1	-9	-3%	nt	4%	-1	-6%
O=C(CCl)Nc1nc(-c2ccco2)c(-c2ccco2)s1	11	-16%	-27%	0.4µM*	8	3%
COc1ccc(-c2cc(=O)c3c(O)cc(O)cc3o2)cc1O	70*	nt	0%	nt	34*	nt
Cc1cc(C(=O)OCC(=O)NC2CCCC2)c2ccccc2n1	nt	-4%	nt	-9%	nt	nt
COC(=O)[C@H](Cc1ccccc1)NC(=O)O[C@@H]1C(=O)c2cc(OC)ccc2O[C@H]1c1cccc(OC)c1	nt	nt	-1%	nt	nt	nt
COc1cc(C2C(C#N)=C(N)N(c3cccnc3)C3=C2C(=O)CCC3)ccc1O (centres undefined)	-9	-19%	-20%	0%	-4	12%
Fc1cccc(Cl)c1CSc1nnc(-c2ccncc2)o1	57*	2%	3%	0%	36*	-7%
COc1cccc(-c2ccc3ncnc(NCc4cccnc4)c3c2)c1	nt	-3%	0%	-4%	nt	nt
CCOc1ccccc1NC(=O)c1ccc(NC(=O)c2ccco2)cc1	51	7%	4%	-22%	13*	0%
S=C(NCCc1ccccc1)Nc1ccc(Br)cc1	16	-10%	-1%	-14%	53*	2%
Cc1ccccc1NC(=O)c1nc(S(C)(=O)=O)ncc1N(Cc1ccco1)Cc1sccc1C	nt	2%	nt	-2%	nt	nt
N/C(=N\OC(=O)c1ccc(F)cc1)c1nonc1N	71*	?	2%	7%	48*	14µM*
O=S(=O)(Nc1cccc2ncccc12)c1cccs1	6	4%	?	3%	29*	5%
Cc1ccsc1/C=N/NC(=O)Cc1ccc([N+](=O)[O-])cc1	nt	5%	nt	nt	nt	nt
CCOC(=O)N1CCN(C(=O)CS(=O)Cc2nc(-c3cccc(C)c3)oc2C)CC1 (centres undefined)	-16	3%	2%	?	-9	12%
COc1ccc(-c2cnc(C)o2)cc1S(=O)(=O)Nc1ccc(F)cc1F	nt	1%	nt	-3%	nt	nt
CCCN(CCc1cccs1)[C@H]1CCc2c(O)cccc2C1	nt	-5%	nt	nt	nt	nt
CCCCN(CCCC)c1ncnc2nc[nH]c12	-10	-16%	1%	nt	-3	0%
SMILES	Shiga inhibitor	TbPYK inhibitor	Giardia FBPA inh	Sm TGR inh	CHX counter	LmPK inh
C#CCOCCOCCOCCNc1nc(N2CCN(C(=O)CCCCCCCCCCNC(=O)Cn3cc(CCCCCN)nn3)CC2)nc(N2CCN(C(=O)CCCCCCCCCCNC(=O)[C@H](CO)n3cc(CCCCCN)nn3)CC2)n1	nt	-10%	nt	40µM*	nt	nt
COc1ccccc1C(=O)Nc1nc2nc(C)c(Cc3ccccc3)c(=O)n2[nH]1	nt	-14%	nt	-11%	nt	nt
COC(=O)c1ccc(N2OC3(C)C=CC2CC3)cc1 (centres undefined)	+	-8%	1%	0%	56*	4%
CCOc1ccc(-c2nonc2NC(=O)c2ccco2)cc1OCC	36*	2%	nt	-6%	18	-9%
Cc1nn(C(=O)c2ccc(Cl)cc2)c(C)c1S(=O)(=O)N1CCOCC1	nt	-5%	nt	?	nt	nt
O=C(COC(=O)c1cncc(Br)c1)Nc1ccc(F)c(F)c1F	nt	-2%	nt	-3%	nt	nt
Cc1ccc2c(=O)cc(C(=O)Nc3ccc(S(=O)(=O)N4CCCCCC4)cc3)oc2c1C	nt	-8%	nt	0%	nt	nt
O=Cc1cccc(Oc2ccc([N+](=O)[O-])cc2[N+](=O)[O-])c1	-5	1%	-29%	45µM*	-2	4%
N#Cc1ccc(CSCC(=O)O)cc1	-12	5%	6%	?	-1	-3%
Cc1nc(C)c(-c2csc(NCc3ccco3)n2)s1	159	0%	1%	-9%	30*	-1%
COc1ccc(CCNC(=O)Cc2cccc(C(F)(F)F)c2)cc1OC	-8	2%	-8%	-8%	4	0%
Nc1nc(CSc2ccccc2)nc(N2CCCCC2)n1	138*	-2%	0%	5%	51*	-1%
CCOc1ccc(/C=C(/NC(=O)c2ccccc2Cl)C(=O)O)cc1	-9	4%	9%	nt	-1	-1%
CN(C)c1ccc(/C=N/NC(=O)CSc2ccccn2)cc1	56*	-3%	-2%	0%	40*	5%
COC(=O)c1ccccc1NC(=O)CSc1nc2ncccc2[nH]1	-12	3%	-18%	-2%	1	0%
COc1cccc(/C=C/C2=CC3(C)CC2(C)C(c2cccc(OC)c2)CC3=O)c1 (centres undefined)	nt	nt	1%[12.9 µM]	nt	nt	nt
COc1ccc(-n2nc(C(=O)NCC(=O)N3CCCC3)c3ccccc3c2=O)c(OC)c1	18	5%	1%	9%	11	-1%
Cc1cc(C(=O)CSc2nc3ccccc3c(=O)n2C)c(C)n1CC1CCCO1 (centres undefined)	-10	nt	?	?	1	0%
O=C(C#Cc1ccccc1)NCc1ccccc1F	67*	-2%	9%	-29%	21*	-7%
